# From PubChem BioAssay (NCATS)
# A number with no mark means an inactive call. Results filed as inconclusive are left out. Active and inactive are the calls of the source. Unless noted, calls come from the whole dose curve; as a rule, active = well fitted curve in either direction with a large enough effect (not every such curve was filed as active); inconclusive = small, poorly fitted or top-dose-only effect, or another doubt; inactive = flat fitted curve, though single readings scatter.
# How the values were obtained:
# [1] = target: Lysosomal acid glucosylceramidase (Homo sapiens) (UniProt P04062); assay: Glucocerebrosidase-p2 (AID 348; in the data active = potency below about 10 µM; note: potency is the fitted concentration of half-maximal effect); details: purified GBA, blue fluorogenic substrate, 40 min
# Lysosomal acid glucosylceramidase (Homo sapiens), sequence (P04062 whole entry, looked up): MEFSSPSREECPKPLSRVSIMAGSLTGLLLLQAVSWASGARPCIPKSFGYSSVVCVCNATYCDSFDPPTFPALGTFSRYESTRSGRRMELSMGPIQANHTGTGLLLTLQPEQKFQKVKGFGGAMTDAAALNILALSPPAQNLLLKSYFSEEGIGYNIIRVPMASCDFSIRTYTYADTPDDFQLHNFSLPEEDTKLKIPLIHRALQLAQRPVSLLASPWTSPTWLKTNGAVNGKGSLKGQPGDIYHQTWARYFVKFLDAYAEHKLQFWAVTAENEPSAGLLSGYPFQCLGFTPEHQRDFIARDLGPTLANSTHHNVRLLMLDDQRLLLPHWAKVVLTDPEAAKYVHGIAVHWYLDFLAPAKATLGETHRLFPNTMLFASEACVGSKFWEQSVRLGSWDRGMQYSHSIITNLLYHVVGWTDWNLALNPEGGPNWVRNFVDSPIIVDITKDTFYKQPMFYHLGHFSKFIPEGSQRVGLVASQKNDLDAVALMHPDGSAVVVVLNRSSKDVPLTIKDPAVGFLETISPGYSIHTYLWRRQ
# How it was run: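 Compounds titrated from 0.6 nM upwards against 0.2 nM enzyme in pH 5.9 citric acid/KH2PO4, taurocholate, tween-20; blue fluorogenic substrate 80 uM, 40 min room temperature, stopped and read Ex 365/Em 440 for AC50.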
# [2] = AP1 Signaling Pathway (AID 357); details: ME-180 AP-1-bla reporter, EGF-induced, beta-lactamase ratio, 5 h; at 7.69 µM (top of the series) unless noted;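 note: ME-180 reporter cells stimulated with EGF at its EC50 level; % is set by controls: 0 for no effect and ±100 for the full control effect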
# How it was run: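 Cells are seeded overnight, exposed to compound titrations and an EC50 level of EGF for 5 hours at 37 °C, then loaded with CCF4 dye for 2.5 hours. Beta-lactamase activity under the AP-1 element is read as a blue/green ratio.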
# [3] = target: Cytochrome P450 1A2 (Homo sapiens) (UniProt P05177); assay: p450-cyp1a2 (AID 410; calls by dose curve; note: potency is the fitted concentration of half-maximal effect;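 for activity change, negative = inhibition: -100% = full effect of reference inhibitor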); details: recombinant CYP1A2, luciferin-ME demethylation, luminescence; series mostly up to 11.4 µM
# Cytochrome P450 1A2 (Homo sapiens), sequence (P05177 whole entry, looked up): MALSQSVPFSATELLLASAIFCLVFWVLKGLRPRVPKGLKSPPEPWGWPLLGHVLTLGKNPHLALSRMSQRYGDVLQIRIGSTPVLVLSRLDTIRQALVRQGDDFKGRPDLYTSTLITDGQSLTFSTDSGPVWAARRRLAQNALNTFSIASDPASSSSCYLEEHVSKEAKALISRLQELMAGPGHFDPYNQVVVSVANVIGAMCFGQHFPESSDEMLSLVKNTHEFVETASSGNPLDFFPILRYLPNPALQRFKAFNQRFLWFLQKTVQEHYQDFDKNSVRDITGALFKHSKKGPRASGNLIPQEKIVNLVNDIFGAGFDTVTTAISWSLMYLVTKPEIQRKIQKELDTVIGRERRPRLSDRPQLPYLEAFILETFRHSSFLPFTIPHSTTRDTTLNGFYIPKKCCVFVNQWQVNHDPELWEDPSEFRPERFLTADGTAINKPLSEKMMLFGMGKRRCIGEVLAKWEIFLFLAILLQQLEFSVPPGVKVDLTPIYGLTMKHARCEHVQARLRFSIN
# How it was run: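 Inhibition was calculated relative to 57 uM furafylline (full inhibition). The reaction used human CYP1A2 at 20nM with Luciferin-ME at its Km, 100uM, driven by an NADPH-regenerating system for 60 min at room temperature.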
# [4] = NFAT Signaling Pathway (AID 444); details: Jurkat NFAT-bla M1, carbachol, beta-lactamase ratio, 5 h; at 7.69 µM (top of the series) unless noted;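 note: carbachol stimulus at about its EC50 of 1 µM final; % is set by controls: 0 for no effect and ±100 for the full control effect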
# How it was run: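 Read-out: CCF4 FRET ratio (460 nm/530 nm) after 1 h RT dye loading, used for %activity and AC50 from titration series. Cells: Jurkat NFAT-β-lactamase/M1 line, treated with compound plus 1 uM carbachol for 5 h, 37 °C.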
# [5] = Stat Signaling Pathway (AID 446); details: ME-180 SIE beta-lactamase reporter, IL-6 stimulated, 5 h; at 7.69 µM (top of the series) unless noted;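 note: ME-180 cervical cancer cells given 40 pM IL-6 alongside compound; SIE-controlled beta-lactamase reporter measured as 460/530 nm FRET emission ratio; % is set by controls: 0 for no effect and ±100 for the full control effect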
# How it was run: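 ME-180 cells carrying a SIE-driven beta-lactamase reporter are stimulated with 40 pM IL-6 for 5 h at 37C in the presence of compound. The 460/530 nm FRET substrate ratio is read after 2.5 h at RT. Data are normalised to 300 pM IL-6 and to 125 nM JAK inhibitor controls.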
# [6] = target: Glucocorticoid receptor (Homo sapiens) (UniProt P04150); assay: GR-GFP Redistribution (AID 450;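 active = compounds whose dose series gives a full or clear partial fitted curve of increased nuclear translocation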; note: potency is the fitted concentration of half-maximal effect); details: U2OS GR-GFP nuclear translocation, laser cytometry, 2 h
# Glucocorticoid receptor (Homo sapiens), sequence (P04150 whole entry, looked up, the tested form may be a part): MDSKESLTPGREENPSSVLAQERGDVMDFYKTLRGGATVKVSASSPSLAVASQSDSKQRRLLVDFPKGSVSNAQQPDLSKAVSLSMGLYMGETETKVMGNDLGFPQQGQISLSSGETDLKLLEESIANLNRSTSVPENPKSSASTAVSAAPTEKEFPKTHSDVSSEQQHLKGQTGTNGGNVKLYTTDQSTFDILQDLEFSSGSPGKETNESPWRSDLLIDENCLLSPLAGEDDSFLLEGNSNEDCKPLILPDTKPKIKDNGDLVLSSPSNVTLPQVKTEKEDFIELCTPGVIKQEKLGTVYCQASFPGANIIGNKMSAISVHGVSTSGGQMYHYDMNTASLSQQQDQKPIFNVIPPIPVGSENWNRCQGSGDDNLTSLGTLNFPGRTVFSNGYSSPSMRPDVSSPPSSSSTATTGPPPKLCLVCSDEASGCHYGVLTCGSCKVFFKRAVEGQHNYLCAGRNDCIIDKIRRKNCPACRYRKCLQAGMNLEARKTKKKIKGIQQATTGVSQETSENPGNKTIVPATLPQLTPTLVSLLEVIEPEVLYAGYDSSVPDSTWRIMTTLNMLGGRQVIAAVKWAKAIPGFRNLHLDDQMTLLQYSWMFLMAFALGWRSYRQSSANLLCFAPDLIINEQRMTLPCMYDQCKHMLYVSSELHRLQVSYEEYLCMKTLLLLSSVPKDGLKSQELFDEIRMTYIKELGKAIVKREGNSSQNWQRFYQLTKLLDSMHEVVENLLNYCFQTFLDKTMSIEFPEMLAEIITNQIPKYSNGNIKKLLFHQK
# [7] = target: Glucocorticoid receptor (Homo sapiens) (UniProt P04150); assay: GR-EFC Redistribution (AID 451; calls by dose curve; note: potency is the fitted concentration of half-maximal effect); details: CHO-K1 GR-EFC translocation, beta-gal luminescence, 2 h
# How it was run: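 Translocation of GR-ED fusion to nuclear EA restores b-gal, read by luminescence after 1 h room-temperature detection. Engineered CHO-K1 biosensor cells, 1,000/well, exposed 2 h at 37 C to titrations up to 46 uM final.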
# [8] = target: Mitogen-activated protein kinase 10 (Mus musculus) (UniProt Q61831); assay: JNK3 AlphaScreen Assay (AID 530); details: JNK3 lysate, c-Jun phosphorylation; series mostly up to 11.4 µM;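 note: kinase came from lysate of stimulated human HepG2 cells; signal reports phosphorylation of biotinylated GST-cJun 1-79 at Ser73 with 10 µM ATP; % is set by controls: 0 for no effect and ±100 for the full control effect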
# How it was run: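 Room-temperature AlphaScreen kinase assay; pre-activated HepG2 lysate as JNK3 source, biotin-GST-cJun(1-79) substrate, 10 uM ATP, compound 15 min preincubation.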
# [9] = target: 3',5'-cyclic-AMP phosphodiesterase 4B (Homo sapiens) (UniProt Q07343); assay: qHTS Assay for Inhibitors of PDE-IV (AID 607; active = well fitted activation curve with a large enough effect in the main read-out, with a control signal flat, not every such curve was filed as active; note: % of control where 0% means no effect); details: HEK293 ACTOne CNG channel cells, membrane potential fluorescence; series mostly up to 22.9 µM
# 3',5'-cyclic-AMP phosphodiesterase 4B (Homo sapiens), sequence (Q07343 whole entry, looked up): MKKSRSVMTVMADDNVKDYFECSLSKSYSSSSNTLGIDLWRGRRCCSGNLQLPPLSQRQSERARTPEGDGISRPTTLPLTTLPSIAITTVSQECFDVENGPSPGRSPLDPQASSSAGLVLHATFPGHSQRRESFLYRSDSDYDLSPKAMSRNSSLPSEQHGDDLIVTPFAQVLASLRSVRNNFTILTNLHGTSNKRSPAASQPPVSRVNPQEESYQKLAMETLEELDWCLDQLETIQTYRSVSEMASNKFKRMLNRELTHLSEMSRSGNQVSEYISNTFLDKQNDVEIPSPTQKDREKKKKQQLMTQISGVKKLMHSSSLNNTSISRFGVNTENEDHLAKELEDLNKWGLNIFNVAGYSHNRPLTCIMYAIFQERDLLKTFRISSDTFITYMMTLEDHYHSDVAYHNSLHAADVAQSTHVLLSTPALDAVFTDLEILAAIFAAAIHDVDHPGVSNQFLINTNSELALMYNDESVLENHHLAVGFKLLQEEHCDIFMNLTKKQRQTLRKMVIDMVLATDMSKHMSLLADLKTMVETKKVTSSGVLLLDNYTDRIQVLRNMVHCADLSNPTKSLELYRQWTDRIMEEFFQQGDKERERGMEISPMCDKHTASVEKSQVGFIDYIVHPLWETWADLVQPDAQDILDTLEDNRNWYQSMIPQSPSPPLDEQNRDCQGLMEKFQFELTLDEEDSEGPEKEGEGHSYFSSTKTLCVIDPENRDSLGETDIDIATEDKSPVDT
# How it was run: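 HEK293 ACTOne cells with CNG channel (1000/well), endogenous PDE4; membrane potential dye, compounds up to 22.9 uM final. Fluorescence Ex 535/Em 590; RO 20-1724 (100 uM final) as reference.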
# [10] = target: Cytochrome P450 2C9 (Homo sapiens) (UniProt P11712); assay: qHTS Assay for Inhibitors and Substrates of Cytochrome P450 2C9 (AID 883; active = well fitted curve in the direction sought with a large enough effect; an effect the other way counts as inactive or inconclusive; note: nearly all actives have a fitted effect of over 60% in size; note: potency is the fitted concentration of half-maximal effect); details: recombinant CYP2C9, luciferin-H luminescence, 60 min; series mostly up to 11.4 µM
# Cytochrome P450 2C9 (Homo sapiens), sequence (P11712 whole entry, looked up): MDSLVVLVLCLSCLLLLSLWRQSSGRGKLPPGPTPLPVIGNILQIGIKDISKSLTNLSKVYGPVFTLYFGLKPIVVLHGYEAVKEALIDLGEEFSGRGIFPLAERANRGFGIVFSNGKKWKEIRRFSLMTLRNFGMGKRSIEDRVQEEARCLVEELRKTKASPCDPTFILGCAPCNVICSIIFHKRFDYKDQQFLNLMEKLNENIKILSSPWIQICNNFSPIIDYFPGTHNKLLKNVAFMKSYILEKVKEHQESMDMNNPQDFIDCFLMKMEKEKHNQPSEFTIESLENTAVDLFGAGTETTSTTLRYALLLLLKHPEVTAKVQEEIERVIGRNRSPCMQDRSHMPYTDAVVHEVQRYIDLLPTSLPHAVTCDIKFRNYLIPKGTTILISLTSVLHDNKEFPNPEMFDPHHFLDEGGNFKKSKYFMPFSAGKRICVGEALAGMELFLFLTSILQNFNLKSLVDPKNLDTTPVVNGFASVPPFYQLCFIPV
# How it was run: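 Inhibition of CYP2C9 is scored as loss of luminescence, with 57uM sulphaphenazole defining 100% inhibition. Substrate Luciferin-H is used at 100uM, equal to its KM; enzyme at 10nM in 25mM KPO4, 60 min at 37C with NADPH regeneration.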
# [11] = target: Cytochrome P450 3A4 (Homo sapiens) (UniProt P08684); assay: qHTS Assay for Activators of Cytochrome P450 3A4 (AID 885; active = well fitted curve in the direction sought with a large enough effect; an effect the other way counts as inactive or inconclusive; note: nearly all actives have a fitted effect of over 65% in size); details: recombinant CYP3A4, Luciferin-PPXE luminescence, 60 min; series mostly up to 11.4 µM
# Cytochrome P450 3A4 (Homo sapiens), sequence (P08684 whole entry, looked up): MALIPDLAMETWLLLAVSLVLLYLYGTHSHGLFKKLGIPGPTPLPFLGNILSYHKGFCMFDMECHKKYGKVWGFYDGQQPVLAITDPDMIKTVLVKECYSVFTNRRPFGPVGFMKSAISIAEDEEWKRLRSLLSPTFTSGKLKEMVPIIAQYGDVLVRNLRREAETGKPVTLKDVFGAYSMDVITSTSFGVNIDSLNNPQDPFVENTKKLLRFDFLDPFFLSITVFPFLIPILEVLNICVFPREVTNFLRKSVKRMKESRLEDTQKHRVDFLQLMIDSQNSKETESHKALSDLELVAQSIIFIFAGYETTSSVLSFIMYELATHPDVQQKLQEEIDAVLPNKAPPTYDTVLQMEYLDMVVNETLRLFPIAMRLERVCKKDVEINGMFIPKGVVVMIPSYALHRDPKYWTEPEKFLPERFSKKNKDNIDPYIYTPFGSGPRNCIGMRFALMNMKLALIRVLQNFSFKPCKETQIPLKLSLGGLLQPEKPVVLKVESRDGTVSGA
# How it was run: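 Human CYP3A4 (20 nM) with Luciferin-PPXE at 25 uM (its KM) in 200 mM KPO4; 10 min compound preincubation, then NADPH regeneration and 60 min reaction at RT. Luciferin read by luminescence; normalized to 57 uM ketoconazole full inhibition.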
# [12] = target: Cytochrome P450 2C19 (Homo sapiens) (UniProt P33261); assay: qHTS Assay for Inhibitors and Substrates of Cytochrome P450 2C19 (AID 899; active = well fitted curve in the direction sought with a large enough effect; an effect the other way counts as inactive or inconclusive; note: nearly all actives have a fitted effect of over 60% in size; note: potency is the fitted concentration of half-maximal effect); details: recombinant CYP2C19, luciferin-H EGE luminescence; series mostly up to 11.4 µM
# Cytochrome P450 2C19 (Homo sapiens), sequence (P33261 whole entry, looked up): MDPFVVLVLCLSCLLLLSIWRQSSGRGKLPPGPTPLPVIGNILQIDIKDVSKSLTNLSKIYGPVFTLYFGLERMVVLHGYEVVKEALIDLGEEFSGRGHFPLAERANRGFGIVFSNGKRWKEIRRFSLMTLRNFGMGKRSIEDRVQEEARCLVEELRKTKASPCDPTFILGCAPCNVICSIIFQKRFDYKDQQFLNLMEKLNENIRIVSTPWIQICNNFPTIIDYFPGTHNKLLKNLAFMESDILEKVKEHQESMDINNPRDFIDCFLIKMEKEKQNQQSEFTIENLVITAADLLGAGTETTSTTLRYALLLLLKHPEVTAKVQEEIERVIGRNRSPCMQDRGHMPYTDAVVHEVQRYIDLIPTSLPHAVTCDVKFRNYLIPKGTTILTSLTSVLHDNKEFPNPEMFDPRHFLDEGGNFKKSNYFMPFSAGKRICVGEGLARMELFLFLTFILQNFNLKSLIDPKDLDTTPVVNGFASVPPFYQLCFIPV
# How it was run: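 5nM enzyme + 10uM Luciferin-H EGE (=KM), 50mM KPO4; cpd pin-transferred, 10 min 37C; NADPH regen, 60 min 37C; stopped w/ luciferin detection reagent, 20 min; luminescence. Normalized to 57uM ketoconazole (AC100).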
# [13] = target: Cytochrome P450 3A4 (Homo sapiens) (UniProt P08684); assay: qHTS Assay for Inhibitors and Substrates of Cytochrome P450 3A4 (AID 884; active = well fitted curve in the direction sought with a large enough effect; an effect the other way counts as inactive or inconclusive; note: nearly all actives have a fitted effect of over 50% in size; note: potency is the fitted concentration of half-maximal effect); details: recombinant CYP3A4, Luciferin-PPXE luminescence; series mostly up to 57.1 µM
# How it was run: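 20 nM human CYP3A4 with 25 uM Luciferin-PPXE (at KM) in 200 mM KPO4, preincubated 10 min with compound; NADPH regeneration started a 60 min RT reaction. Luciferin detected by luminescence, normalized to 57 uM ketoconazole as full inhibition.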
# [14] = target: Cytochrome P450 2D6 (Homo sapiens) (UniProt P10635); assay: qHTS Assay for Inhibitors and Substrates of Cytochrome P450 2D6 (AID 891; active = well fitted curve in the direction sought with a large enough effect; an effect the other way counts as inactive or inconclusive; note: nearly all actives have a fitted effect of over 60% in size; note: potency is the fitted concentration of half-maximal effect); details: recombinant CYP2D6, luciferin-ME EGE luminescence; series mostly up to 11.4 µM
# Cytochrome P450 2D6 (Homo sapiens), sequence (P10635 whole entry, looked up): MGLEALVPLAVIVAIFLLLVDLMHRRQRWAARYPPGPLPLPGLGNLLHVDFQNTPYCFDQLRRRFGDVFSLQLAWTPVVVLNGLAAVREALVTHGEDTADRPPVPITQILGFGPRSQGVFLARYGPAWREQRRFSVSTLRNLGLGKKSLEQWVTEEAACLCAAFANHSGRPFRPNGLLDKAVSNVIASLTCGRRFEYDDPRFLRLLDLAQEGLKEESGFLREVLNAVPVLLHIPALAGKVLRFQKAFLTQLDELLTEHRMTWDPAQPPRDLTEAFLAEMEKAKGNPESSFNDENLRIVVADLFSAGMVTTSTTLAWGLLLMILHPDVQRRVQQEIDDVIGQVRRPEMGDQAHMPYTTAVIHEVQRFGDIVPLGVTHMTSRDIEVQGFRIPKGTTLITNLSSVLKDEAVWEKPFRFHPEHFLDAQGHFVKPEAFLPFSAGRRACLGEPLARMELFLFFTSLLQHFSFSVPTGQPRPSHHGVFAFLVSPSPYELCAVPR
# How it was run: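 Human CYP2D6 (5 nM) with 30 uM Luciferin-ME EGE (at Km) in 100 mM KPO4, compound preincubated 10 min, then NADPH regeneration system for 60 min at room temperature. Luciferin read by luminescence; normalized to 1.43 uM quinidine.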
# [15] = qHTS Assay for Identification of Small Molecule Agonists for Hypoxia Response Element Signaling Pathway (AID 914; active = well fitted activation curve with a large enough effect in the signal ratio, with a control signal flat, not every such curve was filed as active; the % refers to the signal ratio; note: % of control where 0% means no effect); details: ME-180 (cervical carcinoma) HRE-bla reporter, beta-lactamase ratio, CoCl2, 17 h; activation: stronger effect = higher value
# How it was run: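 Read-out: CCF4 FRET ratio of 460nm to 530nm emission (excitation 405nm) after 2.5 hours at room temperature, taken from HRE-bla ME-180 cells that had been exposed to compound and EC50 CoCl2 for 17 hours.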
Compound,Potency [1],"activity change, negative = inhibition [2]",Potency [3],"activity change, negative = inhibition [4]","activity, negative = inhibition [5]",Potency [6],Potency [7],Potency [8],Potency [9],Potency [10],Potency [11],Potency [12],Potency [13],"activity change, negative = inhibition [13]",Potency [14],activation [15],"activity change, negative = inhibition [3]"
O=C(Nc1cccc2ccccc12)c1ccccc1,> 11.4 µM,-4.06%,3.98 µM (active),-11.4%,3.33%,> 46 µM,> 9.22 µM,inactive,inactive,inactive,inactive,,,,,,
CN(C)CCNCCN,> 11.4 µM,9.73%,inactive,16.1%,4.92%,> 46 µM,> 9.22 µM,inactive,inactive,inactive,,inactive,,,,,
O=[N+]([O-])c1ccc(Nc2nc3ccccc3s2)cc1,> 11.4 µM,18.2%,inactive,-2.36%,0.26%,> 46 µM,> 9.22 µM,inactive,inactive,1.26 µM (active),inactive,,,,,,
COc1ccc(C[C@@H]2C(=O)N[C@H](C)C(=O)N(C)[C@@H]3Cc4ccc(cc4)Oc4cc(ccc4O)C[C@H](C(=O)N[C@@H](C)C(=O)N[C@H](C)C(=O)N2C)N(C)C3=O)cc1,> 11.4 µM,-121% (active),inactive,-132% (active),-104% (active),> 46 µM,> 9.22 µM,inactive,inactive,,inactive,,3.98 µM (active),,,,
N=C(N)SCCN1CCCCC1,> 11.4 µM,10.8%,inactive,0.176%,-0.606%,> 46 µM,> 9.22 µM,inactive,inactive,inactive,,inactive,,-31.7% [at 11.4 µM],inactive,,
COc1ccc(CCCC(=O)O)c(C)c1,> 11.4 µM,1.4%,inactive,-4.8%,-0.975%,> 46 µM,> 9.22 µM,inactive,inactive,inactive,,inactive,,-0.798% [at 11.4 µM],inactive,-8.35%,
Cc1cc(SCC(=O)c2ccccc2)nc2ccccc12,> 11.4 µM,-8.06%,0.398 µM (active),13.7%,9.67%,> 46 µM,> 9.22 µM,inactive,inactive,inactive,,0.398 µM (active),,-103% [at 11.4 µM],inactive,,
C[C@H]1C[C@@H]2[C@H]3CCC4=CC(=O)C=C[C@@]4(C)[C@]3(Cl)[C@@H](Cl)C[C@]2(C)[C@]1(O)C(=O)COP(=O)(O)O,> 11.4 µM,-4.94%,inactive,9.07%,2.85%,0.0275 µM (active),7.37 µM (active),inactive,inactive,inactive,,inactive,,,inactive,,
Oc1ccc(Cc2nccc3cc(O)c(O)cc23)cc1O,> 11.4 µM,-6.37%,5.01 µM (active),7.28%,-2.43%,> 46 µM,> 9.22 µM,inactive,inactive,inactive,,,,,1.26 µM (active),,
C(=N/Nc1nnc2c(n1)[nH]c1ccccc12)/c1cccnc1,> 11.4 µM,-0.49%,0.631 µM (active),1.85%,-7.13%,> 46 µM,> 9.22 µM,inactive,inactive,,inactive,,3.98 µM (active),,,,
COc1ccc([C@@H](Nc2ncccn2)c2cc3c(cc2O)OCO3)cc1,> 11.4 µM,-6.22%,,17.5%,-1.19%,> 46 µM,> 9.22 µM,inactive,inactive,3.16 µM (active),inactive,0.316 µM (active),,,,,-14.3% [at 2.29 µM]
Nc1nc(N)nc(CCCCc2nc(N)nc(N)n2)n1,> 11.4 µM,4.24%,,12.4%,-0.633%,> 46 µM,> 9.22 µM,inactive,inactive,inactive,,inactive,,,inactive,,8.1% [at 2.29 µM]
Nc1[nH]c(=S)[nH]c(=O)c1N=Nc1c(Br)cc(S(N)(=O)=O)cc1Br,> 11.4 µM,1.56%,3.16 µM (active),-0.337%,12%,> 46 µM,> 9.22 µM,inactive,inactive,inactive,,inactive,,,,,
